High-throughput results: PubChem BioAssay, National Center for Advancing Translational Sciences (NCATS)
HEK293 tox = cytotoxic in the GLP-1 receptor inverse agonist counter-screen; 410,000 compounds, 0.13% hits; HEK293 cAMP-luciferase reporter cells, luminescence, 24 h; AID 624418; Potency, µM (top dose mostly 38.3 µM), without a hit: at the top dose activity change, negative = inhibition, usual class: inhibitors;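 further: loss of luciferase light is scored as toxicity; potency means the concentration at half of the fitted maximal effect; on the % scale 0 is the no-effect control and ±100 the full control effect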
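1536-well qHTS counterscreen of the MLSMR; 200 cells/uL, 12 h pre-incubation, 23 nL cpd, 24 h at 37 deg C 5% CO2, luciferase detection reagent, 12 min RT, luminescence. Inhibition = undesired.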
TRPML1 agonist = activates the human TRPML1 channel; Q9GZU1; TRPML1-expressing cells, Ca2+ dye fluorescence, FDSS; activation, % (test concentration not listed); 410,000 compounds, 0.12% hits; AID 624414; in the data active means activation above about 50%; inconclusive means mostly about 30% to 49%; further: 0% is about no effect
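Tet-induced TRPML1-DL cells, 1,500 per well, cultured overnight, were loaded with a no-wash Ca2+ dye for 45–90 min. Calcium fluorescence was recorded on the FDSS for 110 s after compound addition, before the EC80 agonist (4 uM 54-4) was added.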
TRPML1 blocker = human mucolipin-1 channel inhibition | TRPML1-inducible cells, Ca2+ dye fluorescence, FDSS; active compounds read low; inhibition of EC80 agonist-evoked calcium signal | activity change, negative = inhibition, % (concentration not given with the values) | 390,000 compounds, 0.02% hits | Q9GZU1; in the data active means activity change below about -50%; inconclusive means between about -30% and that limit;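 further: stimulus is agonist 54-4 at its EC80 concentration; on the % scale 0 is the no-effect control and ±100 the full control effect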
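TRPML1-DL cells, Tet-induced overnight (~16 h, 37 °C) at 1,500 cells/well, were loaded with Ca8 no-wash dye plus quencher for 45-90 min at room temperature. Compounds were pinned during FDSS kinetic reading; agonist 54-4 at EC80 (4 uM final) then added.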
GLP1R inv ag = GLP-1 receptor (human) inverse agonism; P43220; Potency, µM (highest dose often 38.3 µM), for the others: at the top dose activity change, negative = inhibition, usual class: inhibitors; HEK293 GLP-1R CRE-luciferase, luminescence, 24 h; GLP-1R form is constitutively active; AID 624417; 410,000 compounds, 1.6% hits; further: potency means the concentration at half of the fitted maximal effect; on the % scale 0 is the no-effect control and ±100 the full control effect; nearly all actives have a fitted effect of over 55% in size
Target sequence (P43220 whole entry, looked up): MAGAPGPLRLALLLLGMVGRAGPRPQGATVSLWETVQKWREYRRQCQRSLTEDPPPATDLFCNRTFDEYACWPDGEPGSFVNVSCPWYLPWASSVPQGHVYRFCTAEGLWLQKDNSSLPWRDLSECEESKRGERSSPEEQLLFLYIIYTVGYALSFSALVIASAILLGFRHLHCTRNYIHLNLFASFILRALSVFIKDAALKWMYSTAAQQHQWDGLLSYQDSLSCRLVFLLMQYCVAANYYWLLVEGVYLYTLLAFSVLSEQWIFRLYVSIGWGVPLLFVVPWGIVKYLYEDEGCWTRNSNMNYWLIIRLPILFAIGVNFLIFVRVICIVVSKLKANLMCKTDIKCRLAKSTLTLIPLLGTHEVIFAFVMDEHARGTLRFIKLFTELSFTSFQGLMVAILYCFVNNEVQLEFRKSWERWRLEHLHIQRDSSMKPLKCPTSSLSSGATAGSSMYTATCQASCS
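Stable HEK293 clone (constitutively active GLP-1R + cAMP-response luciferase); 200 cells/uL plated, 12 h pre-culture, compound 24 hr, 37 deg C/5% CO2; detection reagent 12 min RT; luminescence.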
GLP1R ag = GLP-1 receptor (human) agonism | P43220 | AID 624172 | Potency, µM (titrated, usually from 45.6 µM), for the others: at the highest dose activation, most hits filed as activators | 380,000 compounds, 0.007% hits | HEK293 GLP-1R CRE-luciferase, luminescence, 4-6 h; cells express a hypersensitive GLP-1R form; further: potency means the concentration at half of the fitted maximal effect; % of control where 0% means no effect
* marks the source's active call; other numbers are inactive results; ? = inconclusive; / = not tested or not shown. Compounds with a hit are over-represented: about 1.8% of the library has one in this group of screens. Unless noted, the call rests on the fitted dose curve; in most records, active means well fitted curve in the direction sought with a large enough effect; inconclusive means small, poorly fitted or top-dose-only effect, or another doubt; inactive means no such curve, though single readings can be large; an effect the other way counts as inactive or inconclusive.

SMILES | HEK293 tox | TRPML1 agonist | TRPML1 blocker | GLP1R inv ag | GLP1R ag
CCc1c(C#N)c(SCCC(=O)Nc2ccc(OC)cc2)nc2c1C(=O)CC(C)(C)C2 | 2% | 1 | -5 | ? | 4%
COc1ccc(N2CCN(C(c3ccccc3)c3sc4nc(-c5ccco5)nn4c3O)CC2)cc1 (configuration not stated) | 3% | 1 | -6 | -8% | /
O=C(/C=C\Nc1cccc(F)c1)c1ccc2c(c1)OCO2 | 6% | 0 | -5 | 10µM* | -4%
CN(C)CCNC(=O)c1cc2c(s1)-c1ccc(Cl)cc1SC2 | ? | 0 | -11 | 13µM* | -9%
CS(=O)(=O)N(CC(=O)NCCSCc1ccccc1)c1cc(C(F)(F)F)ccc1Cl | -13% | 1 | -10 | 11µM* | /
COc1ccccc1CNC(=O)c1ccc(-c2nc(CS(=O)c3ccc(C)cc3)c(C)o2)cc1 (configuration not stated) | -7% | -1 | -2 | 0% | /
O=C1c2ccccc2S(=O)(=O)c2cc(C(=O)N(c3ccccn3)c3ccccn3)ccc21 | -3% | 64* | -6 | 90% | ?
COc1ccc(NC(=O)Cc2csc(COc3cccc(C)c3)n2)cc1OC | -2% | 3 | 6 | ? | /
CC(C)Cn1c(N2CCN(CC(=O)Nc3ccc(Cl)cc3)CC2)nc2ccccc21 | -24% | 3 | 25 | 10µM* | 7%
COc1ccc(Nc2oc(-c3ccc(COc4ccccc4C)o3)nc2C#N)cc1 | -13% | 2 | -6 | 1% | /
c1ccc(-c2cnn3c(-c4ccccc4)c(-c4ccccc4)nc3n2)cc1 | 98% | 79* | -25 | 9% | -2%
CN(c1ccccc1)S(=O)(=O)c1cccc(NC(=O)CSc2ncc(C(F)(F)F)cc2Cl)c1 | 10% | 2 | 15 | 10µM* | -4%
CCN(CC)c1ccc(N=Nc2ccc(S(=O)(=O)N(C)C)cc2)c(S(=O)(=O)NCC[n+]2ccccc2)c1 | / | / | / | / | -1%
CCN(CC)c1ccc2cc(C(=O)c3cccs3)c(=O)oc2c1 | 43% | 84* | / | ? | -5%
CCOC(=O)N1CCN(C(=O)c2ccc(CSc3ccc(Cl)cc3)cc2)CC1 | -5% | 0 | -6 | ? | 7%
CCCOCc1ccc(O)c2ncccc12 | -21% | 0 | -5 | ? | 5%
S=C1NCCc2ccccc2C1c1ccccc1Cl (configuration not stated) | ? | 0 | 3 | ? | -6%
Cc1c(Cl)cccc1N1CC(C)(C)C1=O | -1% | 52* | -17 | -6% | 5%
COc1ccc(CN(C(=O)c2nsc(Cl)c2Cl)C(C(=O)NC2CCCC2)c2ccc(C)cc2)cc1 (configuration not stated) | 2% | 2 | 45 | ? | 2%
CCc1ccc(NC(=O)CCc2ccc(C)o2)cc1 | -10% | 0 | 0 | ? | -2%
COc1ccc(CNCCC2(Cc3ccccc3)CC(C)N(C)CC2C)cc1OC (configuration not stated) | -5% | 0 | -6 | ? | 1%
COC(=O)c1[nH]c2cc(OC)ccc2c1NC(=O)CN1CCN(c2cccc(C)c2)C(C)C1 (configuration not stated) | ? | 0 | -22 | 8.9µM* | -8%
CCC1CCCCN1CCCNC(=O)C(C)n1nc(C)c2sc3ccccc3c2c1=O (configuration not stated) | ? | 0 | -12 | 7.9µM* | -6%
COc1ccc(-c2cc([C@H]3[C@@H]4C=CCC[C@@]4(C)C(=O)N3Cc3ccccc3)ccc2F)cc1 | 4% | 0 | -4 | 10µM* | 6%
COc1cccc(CNC(=O)c2ccc(-c3nc(CS(=O)(=O)c4ccccc4)c(C)o3)cc2)c1 | 17% | 0 | 36 | ? | /
SMILES | HEK293 tox | TRPML1 agonist | TRPML1 blocker | GLP1R inv ag | GLP1R ag
CC1(C(=O)NCc2cccs2)Cc2c(-c3ccccc3)ccnc2O1 (configuration not stated) | ? | -1 | / | 4.5µM* | 8%
O=C(NNc1ccccc1)c1sc2ccccc2c1Cl | / | 1 | / | / | /
CN(C)/[N+]([O-])=N/Oc1ccc([N+](=O)[O-])cn1 | / | 2 | -6 | / | /
C/C(=N\NC(=S)Nc1ccc(C)cc1)c1cccc(N)c1 | 4.5µM* | 1 | 11 | ? | 10%
COc1nc(NCc2ccco2)nc(NC2CCCCC2)n1 | -1% | 3 | 3 | ? | 27%
COCC1CCCN(C(=O)c2ccc3oc(Cc4ccc(Cl)cc4)nc3c2)C1 (configuration not stated) | -16% | -1 | 7 | 10µM* | 4%
Cc1ccc(NC(=O)c2ccc(F)c(S(=O)(=O)NCCc3ccccc3)c2)cc1F | -24% | 3 | -5 | ? | /
CC1c2cc3c(cc2CCN1C(=O)c1ccc(Br)cc1)OCCCO3 (configuration not stated) | -25% | -1 | -4 | 3.2µM* | -9%
O=C(Nc1ccc2ccccc2c1)c1nc(S(=O)(=O)Cc2ccccc2F)ncc1Cl | / | 1 | / | / | /
Clc1ccccc1N1CCN(c2ncnc3c2c(-c2ccccc2)cn3-c2ccccc2)CC1 | -2% | 59* | -3 | 7% | /
Clc1ccc(-n2nnnc2Sc2ncnc3sccc23)cc1 | ? | 0 | -3 | 7.9µM* | -49%
O=C(Cc1ccccc1)NCC(=O)OCC(=O)c1ccc2ccccc2c1 | / | -1 | / | / | /
COc1ccc(C(CNC(=O)CCNS(=O)(=O)c2ccc(Br)cc2)N2CCCC2)cc1 (configuration not stated) | -17% | 1 | -8 | ? | -1%
O=C(Nc1nn(Cc2ccc(Cl)cc2)cc1Br)c1ccc(COc2ccccc2Cl)o1 | 5% | 1 | -2 | 5µM* | -3%
CCOC(=O)/C(=C\c1ccc(N2CCC(c3ccccc3)=N2)cc1)C(C)=O | -9% | ? | 1 | ? | -19%
COc1cc2c(NC3CCN(C)CC3)nc(N3CCCN(C)CC3)nc2cc1OCCCCN | / | 0 | / | / | /
CNC(=S)N(CCc1c(C)[nH]c2ccc(C)cc12)Cc1ccco1 | 2% | 0 | 16 | 10µM* | 12%
Cc1ccc(C(=O)NCC(c2ccco2)N2CCc3ccccc3C2)cc1C (configuration not stated) | -4% | 0 | -5 | 11µM* | -3%
c1ccc(-c2cc(-c3ccc(N4CCOCC4)cc3)nc3ccccc23)cc1 | 38% | 0 | 11 | 8% | 8%
O/N=C(/C[n+]1ccsc1)c1ccc(I)cc1 | / | -1 | / | / | /
CC(CNC(=O)c1ccc2nc(Cc3ccccc3)oc2c1)c1ccccc1 (configuration not stated) | -13% | 7 | 54 | 11µM* | /
